# High-throughput results from PubChem.
# HT1080-NT tox = kills 2HG-producing HT-1080-NT fibrosarcoma cells; HT-1080-NT fibrosarcoma viability, CellTiter-Glo ATP luminescence, 48 h; Potency, µM (titrated, usually from 46.1 µM), most hits filed as cytotoxic; 360,000 tested, 1.6% active; AID 686970;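 also: NT is the 2HG producing partner of a matched IDH1 knockdown line; nearly all actives have a fitted effect of over 55% in size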
#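 Read-out is CellTiter-Glo luminescence after 10 minutes at room temperature, following 48 hours' compound treatment of HT-1080-NT cells (750 cells/well, RPMI, 5% FBS, 37 degrees C).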
# HT1080 IDH1KD tx = HT-1080 IDH1 knockdown cell toxicity (counter line) | HT-1080 IDH1 knockdown viability, ATP luminescence, 48 h | Potency, µM (top dose mostly 46.1 µM), usual class: cytotoxic | 360,000 tested, 2% active | AID 686971
#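 CellTiter-Glo luminescence after 48 h compound exposure at 37 degrees C of IDH1-knockdown HT-1080 cells in 5% FBS RPMI. %Activity scaled between DMSO wells and cell-free media wells, with curves fitted and assigned curve classes.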
# DT40 TDP1 no CPT = qHTS for Inhibitors of human tyrosyl-DNA phosphodiesterase 1 (TDP1): qHTS in cells in absence of CPT; DT40 Tdp1-/- hTDP1 cells, no CPT, ATP luminescence, 48 h; Potency, µM (doses to about 46.2 µM), usual class: inhibitors; 420,000 tested, 15% active; AID 686978, 2013; also: nearly all actives have a fitted effect of over 55% in size
#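 Readout: luminescence from CellTiter-Glo after 30 min in the dark at RT. Cells: DT40 Tdp1-/- with stable hTDP1, 400/well. Exposure: compounds alone, ≥48 hr, 37 °C.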
# KB-3-1 tox = KB-3-1 parental cell cytotoxicity; Potency, µM (series often up to 46.1 µM), actives largely listed as cytotoxic; AID 1347075; 400,000 tested, 1.4% active; KB-3-1 viability, CellTiter-Glo ATP luminescence, 72 h; also: nearly all actives have a fitted effect of over 60% in size
#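 KB-3-1 parental drug-naive adenocarcinoma cells in DMEM/10% FBS, incubated 72 h at 37 C with pin-transferred compounds across a concentration series. Viability by CellTiter-Glo luminescence; concentration-response curves fitted after normalization.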
# TDP1 cell CPT = DT40-hTDP1 cell growth loss with CPT; chicken DT40 Tdp1-/-;hTDP1 cells + 20 nM CPT, ATP luminescence, 48 h; Potency, µM (series often up to 46.2 µM), usual class: inhibitors; 420,000 tested, 12% active; AID 686979; also: nearly all actives have a fitted effect of over 55% in size
#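 Chicken DT40 Tdp1-/- cells complemented with human TDP1, 400 cells/well, exposed to compounds plus 20 nM camptothecin for at least 48 h at 37 C; viability read as ATP content by CellTiter-Glo luminescence.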
# KB-V1 cytotox = kills drug-selected multidrug resistant KB-V1 cells | KB-V1 MDR cells viability, CellTiter-Glo, 72 h | Potency, µM (highest dose often 46.1 µM), usual class: cytotoxic | 400,000 tested, 3.4% active | AID 1347076; also: nearly all actives have a fitted effect of over 60% in size
#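 In this primary screen, KB-V1 cells overexpressing P-gp are incubated with library compounds (lowest to highest concentration) for 72 h at 37 degrees C before a luminescent ATP viability read.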
# A number is an active result; i = inactive; ? = inconclusive; nt = no result shown; ! = not confirmed by another sample. An excerpt weighted towards active compounds, which were near 19% of everything screened. Calls follow the shape of the dose curve; as a rule, active = well fitted curve in the direction sought with a large enough effect; inconclusive = small, poorly fitted or top-dose-only effect, or another doubt; inactive = no such curve, though single readings can be large; an effect the other way counts as inactive or inconclusive.
SMILES,HT1080-NT tox,HT1080 IDH1KD tx,DT40 TDP1 no CPT,KB-3-1 tox,TDP1 cell CPT,KB-V1 cytotox
COc1ccc(CCNC(=O)c2c(N)n(CCN3CCOCC3)c3nc4ccccc4nc23)cc1OC,?,?,13µM,i,15µM,?
FC(F)(F)c1ccc(CNCCc2ccc3c(c2)OCO3)cc1,i,i,i,i,i,i
CCCCn1c(N)c(C(=O)OCCOC)c2nc3ccccc3nc21,i,i,i,i,i,?
ClC=C(Cl)Cl,nt,nt,i,nt,i,nt
CC1CCN(CC#CCOc2ccc(Cl)cc2)CC1,i,i,i,i,i,i
C[C@H](CCC(=O)O)[C@H]1CC[C@H]2[C@H]3C(CC[C@]12C)[C@@]1(C)CC[C@@H](O)C[C@H]1C[C@H]3O (stereo partly specified),nt,nt,i,nt,i,nt
CC1N=C(c2ccccc2Cl)c2cc(Br)ccc2NC1=O (stereo unspecified),i,i,i,i,i,i
COC(=O)C1=C(c2ccc(OC)c(OC)c2)C[C@@H]2CC[C@H]1N2C(=O)N1CCOCC1,?,i,?,i,21µM,i
CC(=O)O[C@@]12CO[C@@H]1C[C@H](O)[C@@]1(C)C(=O)[C@H](O)C3=C(C)[C@@H](O)C[C@@](O)([C@@H](OC(=O)c4ccccc4)C12)C3(C)C (stereo partly specified),?,?,9.2µM,11.6µM,9.2µM,i
C/C=C(\C)C(=O)N[C@@H](c1ccccc1)[C@@H](O)C(=O)O[C@H]1C[C@@]2(O)[C@@H](OC(=O)c3ccccc3)C3[C@](C)(C(=O)[C@H](OC(C)=O)C(=C1C)C2(C)C)[C@@H](O)C[C@H]1OC[C@@]31OC(C)=O (stereo partly specified),?,?,0.0103µM,?,0.013µM,i
CCOC(=O)c1c(-n2c(C)cc(/C=C3/C(=O)NC(=O)N(CC)C3=O)c2C)sc2c1CCCC2,i,i,?,i,16.4µM,?
CN(C)C=C1C(=O)N(C2CCCCC2)C(=O)N(C2CCCCC2)C1=O,?,?,?,i,16.4µM,?
COc1ccc(-c2nn(CCC#N)cc2C(=O)NCc2ccccc2)cc1,i,i,i,i,i,i
CC1C(=O)OC2CCN3CC4OC4(COC(=O)C(C)(O)C1(C)O)C23 (stereo unspecified),i,i,i,i,i,i
C[C@]12CCC3C(CC[C@@H]4CC(=O)CC[C@]34C)C1CC[C@@H]2O (stereo partly specified),i,i,i,i,i,?
O=c1[nH]c2ccccc2c(=O)n1-c1ccc(Cl)c(Cl)c1,nt,nt,i,nt,?,nt
CCCc1cc(N2CCN(c3ccc(OC)cc3)CC2)n2cnnc2n1,nt,nt,11.6µM,?,16.4µM,i
CC(C)N1CCN(c2ccc(O)cc2)CC1,i,i,?,i,i,i
Cc1nn(Cc2ccccc2Cl)c(C)c1C(=O)OCC(=O)N1CC(C)OC(C)C1 (stereo unspecified),i,i,i,i,i,?
CN1C(=O)N(C)C(=O)C2(Cc3c(nc4ccccn4c3=O)N3CCc4ccccc4C32)C1=O (stereo unspecified),i,i,?,i,?,i
COc1ccc2cc(C(=O)C3CCCN(C4CCOCC4)C3)ccc2c1 (stereo unspecified),i,i,13µM,i,21µM,i
COc1c(C)cc(C(=O)C2CCCN(Cc3cccc(O)c3)C2)cc1C (stereo unspecified),i,i,?,i,?,i
COc1cc2[nH]c(=O)n(-c3cccc(Cl)c3)c(=O)c2cc1OC,i,i,i,i,i,i
O=C(NCP(=O)(Oc1ccccc1)Oc1ccccc1)OCc1ccccc1,i,i,i,i,i,i
Cc1cc(/C=C/c2ccnc3ccccc23)ccc1N(CCCl)CCCl,nt,nt,25.1µM,?,?,i
COC(=O)C1=C(c2ccc(F)cc2OCc2ccccc2)C[C@@H]2CC[C@H]1N2C(=O)NCCOc1ccccc1,i,i,16.4µM,?,?,?
